The whole screen tested about 2,100 compounds, of which about 260 (12%) were called active. Roughly 58% stayed inconclusive and do not appear here. The list shows a part of the results. Values without a mark were called inactive. Calls follow the shape of the dose curve; as a rule, active = well fitted cell-killing curve with a large enough effect; inconclusive = small, poorly fitted or top-dose-only effect, or effect the other way; inactive = flat fitted curve, though single readings scatter.
Test: Viability Counterscreen for Confirmatory qHTS for Inhibitors of ATXN expression; also: nearly all actives have a fitted effect of over 50% in size
Details: HEK-293 ATXN2-luc cells viability, CellTiter-Fluor, 24 h; activity change, negative = cytotoxicity: at the top concentration
Outline: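 Luminescence read-out (SteadyGlo, 5 min) followed a 30 min Gly-Phe-AFC (25 uM final) viability fluorescence read. ATXN2-luciferase reporter cells were exposed 24 h to a dilution series. Medium-only wells served as the 100% inhibition reference.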
Potency is read from the fitted curve at half-maximal effect.

SMILES	activity change, negative = cytotoxicity	Potency
CN(C)CCCN(C(=O)c1ccc(S(=O)(=O)N(C)Cc2ccccc2)cc1)c1nc2cc3c(cc2s1)OCO3		25.1 µM (active)
O=C(O)COc1ccc2oc3ccccc3c2c1	7.02%	
COc1cccc(/C=N/Nc2nc3ccccc3n3cnnc23)c1O	-9.86%	
O=C(CN1C(=O)c2ccccc2S1(=O)=O)Nc1ncc(Cl)cc1Cl	0.426%	
O=C(CCc1ccccc1)NNC(=O)c1cc(Cl)ccc1O	-11.5%	
COc1cc(/C=N/Nc2ccc(Cl)c(C(=O)O)c2)ccc1OC(=O)c1ccco1	1.6%	
CCc1ccc(NC(=O)C2CCN(S(=O)(=O)c3ccc4c(c3)CC(C)N4C(C)=O)CC2)cc1 (stereo not given)	-15.5%	
CCOC(=O)C1=CCN(S(=O)(=O)c2ccc(C)cc2)C1c1cccc(Cl)c1 (stereo not given)	-25.1% [at 57.5 µM]	
CCOC(=O)c1ccc(N=c2sc(C(=O)OC)cc(=O)n2-c2ccc(C(=O)OCC)cc2)cc1	-19.2%	
CCc1nc2c(OCCOc3ccc(F)cc3)cccn2c1N(C)C(=O)c1ccco1	-9.27% [at 57.5 µM]	
Cc1ccc2c(CC(=O)NNC(=O)c3ccccc3O)coc2c1	-16%	
CN(C)CCCN(C(=O)c1ccco1)c1nc2cc3c(cc2s1)OCO3	-18.9% [at 57.5 µM]	
OC(CNCCc1ccccc1)COc1ccc(OCC(O)CNCCc2ccccc2)cc1 (stereo not given)		22.4 µM (active)
Cc1ccc(S(=O)(=O)c2cc3cc(Br)ccc3oc2=O)cc1	-3.3% [at 57.5 µM]	
O=[N+]([O-])c1ccc(NC(c2ccccc2)c2ccc3cccnc3c2O)cc1 (stereo not given)		7.94 µM (active)
CCOC(=O)c1c(NC(=O)COC(=O)c2ccccc2NC)sc(C(=O)N(C)C)c1C	-22.4%	
Cc1csc2ncnc(NC3CCN(Cc4ccccc4)CC3)c12	-19.2% [at 57.5 µM]	
Cc1ccc2nc(-c3ccccn3)c(NC3CCCC3)n2c1	-22.4%	
COC(=O)c1ccccc1S(=O)(=O)NNC(=O)Nc1ccccc1	3.46%	
CC(NC1=CC(=O)c2cccnc2C1=O)C(O)c1ccccc1 (stereo not given)		31.6 µM (active)
O=C1C(Cl)=C(N2CCC(C(=O)O)CC2)C(=O)c2ccccc21	-25% [at 57.5 µM]	
CCN(CC)S(=O)(=O)c1cccc(C(=O)N/N=C(\C)c2ccc(O)cc2O)c1	-17.5% [at 57.5 µM]	

SMILES	activity change, negative = cytotoxicity	Potency
CCOC(=O)c1c(NC(=O)COC(=O)CNC(=O)c2ccco2)sc(C)c1C	-7.39%	
CSCC[C@H](NC(=O)OC(C)(C)C)C(=O)N/N=C/c1cccc2cccnc12	-27.5% [at 57.5 µM]	
Cc1nn(-c2ccccn2)c2c1C(=O)CC(C)(C)C2N=[N+]=[N-] (stereo not given)	-2.41%	
Cc1ccc(S(=O)(=O)c2nc(S(C)(=O)=O)sc2N2CCCCC2C)cc1 (stereo not given)	-21.7% [at 57.5 µM]	
c1nc(CCO[C@H]2CCCCO2)cc2cc3c(cc12)OCO3	-10.3%	
CCOc1ccc(NC(=O)Nc2nnc(CC(=O)NCc3ccccc3)s2)cc1	-28.5% [at 57.5 µM]	
CCOC(=O)c1ccc2ncc(C(=O)OCC)c(Nc3ccc(N4CCOCC4)cc3)c2c1		3.16 µM (active)
O=C(Nc1nc(-c2ccc(F)c(F)c2)cs1)Nc1ccc(F)cc1F		2.82 µM (active)
Cc1sc2nc(CN3CCCC3)nc(N3CCC(C(N)=O)CC3)c2c1C	-12.6% [at 57.5 µM]	
Cc1cccc(/C=C/C(=O)c2ccc([N+](=O)[O-])o2)c1		3.55 µM (active)
Cc1cc(OCCCCCn2ccnc2)cc(C)c1Cl	-28.4% [at 57.5 µM]	
COC(=O)C1=C(C)N(Cc2ccccc2)C(=NCCc2cccnc2)N[C@H]1c1ccc(Br)cc1		22.4 µM (active)
O=C1C=Cc2cccc3ccc(O)c1c23	4.45%	
CC(C)C(CCNCc1ccccn1)c1ccc(Cl)cc1 (stereo not given)	-16.9% [at 57.5 µM]	
O=C(CCCN1C(=O)S/C(=C\c2ccccc2)C1=O)NNC(=O)c1ccccc1O	-29.5% [at 57.5 µM]	
NS(=O)(=O)c1ccc(Nc2nc(-c3ccc(F)cc3)cs2)cc1	-8.41%	
COc1ccccc1-c1cc2nc(-c3ccccc3)cc(N3CCN(C(=O)c4ccoc4)CC3)n2n1		15.8 µM (active)
N#Cc1cc2cc3c(cc2nc1SCC(=O)N1CCOCC1)OCCO3	-8.91%	
Cc1ccc2[nH]c(O)c(N=NC(=O)C3CC3c3ccccc3)c2c1Br (stereo not given)	-17.7%	
Cc1c(N/N=C(\C#N)C(=O)c2ccccc2)c(=O)n(-c2ccccc2)n1C		12.6 µM (active)
Cc1cccc2sc(NNC(=O)c3ccc(S(=O)(=O)N4CC(C)CC(C)C4)cc3)nc12 (stereo not given)		11.2 µM (active)
Cc1ccc(S(=O)(=O)Nc2cc(Cl)c(O)c3ncccc23)cc1		10 µM (active)

SMILES	activity change, negative = cytotoxicity	Potency
COCCNc1nc(-c2cc(C)n(CCc3ccc(OC)cc3)c2C)cs1	-24.1% [at 57.5 µM]	
Nc1cc2c3c(cccc3c1)C(=O)N(CCN1CCCC1)C2=O		22.4 µM (active)
N#C/C(=C\C=C\c1ccccc1[N+](=O)[O-])C(=O)NC1CCCCC1		20 µM (active)
COc1cnc(-c2ccccn2)nc1NC(C)C		10 µM (active)
O=C(NN=Cc1ccc(O)cc1O)c1ccccc1NS(=O)(=O)c1cccs1	-21.2%	
CN(CCOc1ccc(Br)cc1)CC(O)COc1ccc(C#N)cc1 (stereo not given)	-16.9% [at 57.5 µM]	
Cc1ccc(NC(=O)CNC(=O)c2cccc(Cl)c2)nc1	-22.1% [at 57.5 µM]	
Cc1nn(-c2ccccc2)c(N2CCCC2)c1/C=N/NC(=O)c1cc2ccccc2cc1O	-15.2%	
Cc1ccc(S(=O)(=O)c2nc(NCc3ccc4c(c3)OCO4)sc2Cl)cc1	-19.2% [at 57.5 µM]	
CCN(Cc1ccccc1)S(=O)(=O)c1ccc(C(=O)Nc2nnc(C3CC3)o2)cc1	-14.9%	
CCCc1nc(NC2CCCCC2)c(C#N)c2c1COC(C)(C)C2	4.08%	
Cc1c(C(=O)N/N=C/c2c(O)ccc3ccccc23)nnn1-c1nonc1N	-20.6%	
Cc1cccn2c(Nc3ccccc3)c(-c3ccccn3)nc12	-19% [at 57.5 µM]	
COC(=O)c1c(NC(=O)c2ccc([N+](=O)[O-])o2)sc2c1CCN(C(C)C)C2		28.2 µM (active)
COc1ccc(C2CC(c3cccc(Cl)c3)=NN2c2ccc(S(N)(=O)=O)cc2)cc1 (stereo not given)	3.61% [at 57.5 µM]	
CCN(CC)CCC(c1ccc2c(c1)OCO2)c1c(OC)cc(OC)c2c(-c3ccccc3)cc(=O)oc12 (stereo not given)		20 µM (active)
Cc1ccc(-c2csc(N3CCN(c4cc5c(cc4Cl)nc(-c4ccncc4)n5CCOCCO)CC3)n2)cc1	-22.6% [at 57.5 µM]	
Nn1cnnc1N/N=C/c1cc(Br)cc(Br)c1O	-4.48%	
O=C(CN1C(=O)c2ccccc2S1(=O)=O)c1ccc(Cl)cc1Cl	-6.86% [at 57.5 µM]	
CCCNC(=O)c1ccc2c(=O)c(O)c(-c3ccc(F)cc3)[nH]c2c1	-12.7% [at 57.5 µM]	
O=C(c1ccco1)N1CCN(c2ncnc3scc(-c4cccs4)c23)CC1	-14.1%	

From PubChem BioAssay AID1745850 (National Center for Advancing Translational Sciences (NCATS), 2022)
